PubChem BioAssay (Tox21)
Values without a mark were called inactive. Inconclusive results are not listed. A call without a number means that no potency is given here. Activity calls are given as the source filed them. Unless noted, calls follow the shape of the dose curve; as a rule, active = well fitted curve in the direction sought with a large enough effect in the repeat runs; inconclusive = weak or mixed curves; inactive = no such curve, though single readings can be large; an effect the other way counts as inactive or inconclusive.

How the values were obtained:
[1] = qHTS assay to identify small molecule antagonists of the glucocorticoid receptor (GR) signaling pathway - cell viability counter screen (AID 720693); also: nearly all actives have a fitted effect of over 55% in size; also: potency is read from the fitted curve at half-maximal effect
[2] = qHTS assay for identifying genotoxic compounds that show differential cytotoxicity against isogenic chicken DT40 cell lines with known DNA damage response pathways - Rev3 mutant cell line (AID 743014); also: nearly all actives have a fitted effect of over 55% in size; also: potency is read from the fitted curve at half-maximal effect
[3] = qHTS assay for identifying genotoxic compounds that show differential cytotoxicity against isogenic chicken DT40 cell lines with known DNA damage response pathways - Rad54/Ku70 mutant cell line (AID 743015); also: nearly all actives have a fitted effect of over 60% in size; also: potency is read from the fitted curve at half-maximal effect
[4] = qHTS assay for identifying genotoxic compounds that show differential cytotoxicity against isogenic chicken DT40 cell lines with known DNA damage response pathways - wild type cell line (AID 743012); also: nearly all actives have a fitted effect of over 60% in size; also: potency is read from the fitted curve at half-maximal effect
In short: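 Viability by ATP luminescence (CellTiter-Glo, 30 min RT) after 40 h compound treatment at 37 C/5% CO2, using 300 parental DNA repair-proficient DT40 cells per well.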

[5] = qHTS assay to identify small molecule antagonists of the androgen receptor (AR) signaling pathway using the MDA cell line - cell viability counter screen (AID 743041; also: nearly all actives have a fitted effect of over 45% in size; also: potency is read from the fitted curve at half-maximal effect)
In short: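 Using the breast carcinoma line MDA-kb2 AR-luc, test chemicals were co-incubated with R1881 for 16 h; CellTiter-Fluor reagent, added at 15.5 h, provided a fluorescence measure of live cells.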

[6] = qHTS assay to identify small molecule antagonists of the androgen receptor (AR) signaling pathway - cell viability counter screen (AID 743033; also: nearly all actives have a fitted effect of over 45% in size; also: potency is read from the fitted curve at half-maximal effect)
[7] = biological target: Androgen receptor (Homo sapiens) (UniProt P10275); assay: qHTS assay to identify small molecule agonists of the androgen receptor (AR) signaling pathway using the MDA cell line (AID 743040; also: nearly all actives have a fitted effect of over 20% in size)
In short: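 Stable MMTV-luciferase reporter in MDA-kb2 cells; note the promoter carries GR as well as AR response elements. 16 h compound treatment, 37C, 0% CO2; ONE-Glo luminescence endpoint.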

[8] = biological target: Androgen receptor (Homo sapiens) (UniProt P10275); assay: qHTS assay to identify small molecule antagonists of the androgen receptor (AR) signaling pathway (AID 743035; active = well fitted inhibition curve with a large enough effect in the signal ratio in the repeat runs, not every such curve was filed as active; the % refers to the signal ratio)
In short: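 Antagonist mode: AR-bla HEK293 cells co-treated with test compounds and agonist R1881 for 16 h at 37C, 5% CO2. Beta-lactamase activity read as FRET fluorescence after 2 h room-temperature substrate loading.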

[9] = biological target: Androgen receptor (Homo sapiens) (UniProt P10275); assay: qHTS assay to identify small molecule agonists of the androgen receptor (AR) signaling pathway (AID 743036; active = well fitted activation curve with a large enough effect in the signal ratio in the repeat runs, with a control signal flat, not every such curve was filed as active; the % refers to the signal ratio)
In short: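 Fluorescence from a beta-lactamase FRET substrate served as read-out in AR-UAS-bla GripTite HEK293 cells. Cells were treated with DMSO-dissolved compounds for 16 h at 37C, then with LiveBLAzer B/G substrate for 2 h at room temperature.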

Sequence of Androgen receptor (Homo sapiens) (P10275 whole entry, looked up): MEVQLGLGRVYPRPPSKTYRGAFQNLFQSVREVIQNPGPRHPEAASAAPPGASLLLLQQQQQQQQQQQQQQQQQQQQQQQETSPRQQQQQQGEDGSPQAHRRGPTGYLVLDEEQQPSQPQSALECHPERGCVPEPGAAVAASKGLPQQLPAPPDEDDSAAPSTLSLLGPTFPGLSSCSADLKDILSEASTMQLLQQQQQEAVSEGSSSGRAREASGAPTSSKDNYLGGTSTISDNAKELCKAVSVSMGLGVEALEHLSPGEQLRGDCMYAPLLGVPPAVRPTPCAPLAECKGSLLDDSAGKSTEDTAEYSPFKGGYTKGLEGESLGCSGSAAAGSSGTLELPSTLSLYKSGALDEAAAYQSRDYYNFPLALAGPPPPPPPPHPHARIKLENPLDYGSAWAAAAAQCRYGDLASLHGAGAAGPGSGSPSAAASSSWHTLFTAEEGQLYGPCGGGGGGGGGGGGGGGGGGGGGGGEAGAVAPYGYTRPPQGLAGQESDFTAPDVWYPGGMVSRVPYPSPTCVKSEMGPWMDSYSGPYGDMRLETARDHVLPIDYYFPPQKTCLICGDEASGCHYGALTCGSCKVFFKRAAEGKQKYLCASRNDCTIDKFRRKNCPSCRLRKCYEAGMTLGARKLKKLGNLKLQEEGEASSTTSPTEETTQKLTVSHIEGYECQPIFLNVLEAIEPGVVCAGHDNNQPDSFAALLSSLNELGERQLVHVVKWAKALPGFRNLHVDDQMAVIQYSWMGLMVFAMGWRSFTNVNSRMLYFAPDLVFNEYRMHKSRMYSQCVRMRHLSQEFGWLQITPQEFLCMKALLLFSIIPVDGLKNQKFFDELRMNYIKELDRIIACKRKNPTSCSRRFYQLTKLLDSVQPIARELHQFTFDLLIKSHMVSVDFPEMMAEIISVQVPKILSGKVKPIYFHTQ

Structure (SMILES)	Potency [1]	Potency [2]	Potency [3]	Potency [4]	Potency [5]	Potency [6]	outcome [7]	Potency [8]	outcome [9]
Cc1cc(C2CC2)nc(Nc2ccccc2)n1	inactive	30.6 µM (active)	24.3 µM (active)	–	–	–	–	–	–
CNN	inactive	inactive	inactive	inactive	inactive	–	–	–	–
[O]=[Cr][O][Cr]=[O]	inactive	inactive	inactive	–	inactive	inactive	–	–	–
CNC(=O)CSP(=O)(OC)OC	inactive	–	inactive	inactive	inactive	inactive	–	–	–
CSC(C)(C)/C=N/O	inactive	inactive	inactive	inactive	inactive	–	–	–	–
CN1[C@@H]2CC[C@H]1CC(O)C2 (stereo partly drawn)	inactive	inactive	inactive	inactive	inactive	–	–	–	–
Cc1c([N+](=O)[O-])cc2c(c1[N+](=O)[O-])C(C)(C)CC2(C)C	inactive	–	inactive	inactive	inactive	inactive	–	–	–
[Cl][Hg][c]1ccccc1	0.309 µM (active)	0.172 µM (active)	0.0863 µM (active)	–	3.44 µM (active)	1.38 µM (active)	inactive	–	–
CCCCn1cc[n+](C)c1.[Cl][Fe-]([Cl])([Cl])[Cl]	inactive	inactive	–	inactive	inactive	inactive	–	–	–
O.O.O.O=C([O-])[C@H]([O-])[C@@H]([O-])C(=O)[O-].O=C([O-])[C@H]([O-])[C@@H]([O-])C(=O)[O-].[K+].[K+].[Sb+3].[Sb+3]	inactive	inactive	3.46 µM (active)	–	–	inactive	–	–	–
CSC1=N[C@@](C)(c2ccccc2)C(=O)N1Nc1ccccc1	inactive	1.72 µM (active)	1.54 µM (active)	1.54 µM (active)	48.6 µM (active)	–	–	–	–
c1ccc2nc(N3CCNCC3)ccc2c1	inactive	–	–	29.8 µM (active)	inactive	–	–	–	–
CN	inactive	inactive	inactive	inactive	inactive	–	–	–	–
CC(C)C(Nc1ccc(C(F)(F)F)cc1Cl)C(=O)OC(C#N)c1cccc(Oc2ccccc2)c1 (stereo not drawn)	inactive	inactive	inactive	inactive	inactive	–	–	–	–
COCCC#N	inactive	inactive	inactive	inactive	inactive	–	–	–	–
COP(=S)(NC(C)C)Oc1ccc(C)cc1[N+](=O)[O-] (stereo not drawn)	inactive	–	61.1 µM (active)	54.5 µM (active)	–	–	–	–	–
O=C(Cl)c1ccccc1F	inactive	–	inactive	inactive	inactive	inactive	–	–	–
CSSC	inactive	–	inactive	inactive	inactive	–	–	–	–

Structure (SMILES)	Potency [1]	Potency [2]	Potency [3]	Potency [4]	Potency [5]	Potency [6]	outcome [7]	Potency [8]	outcome [9]
Nc1ccccc1-c1ccccc1	inactive	inactive	inactive	inactive	inactive	–	–	–	–
Cc1c([N+](=O)[O-])c(C)c([N+](=O)[O-])c(C(C)(C)C)c1[N+](=O)[O-]	inactive	68.6 µM (active)	–	68.6 µM (active)	inactive	inactive	–	–	–
O=[N+]([O-])[O-].[Tl+]	inactive	1.09 µM (active)	1.09 µM (active)	1.55 µM (active)	inactive	–	–	–	–
COc1ccc2c(c1OC)C(=O)O[C@@H]2[C@H]1c2cc3c(cc2CCN1C)OCO3	inactive	–	inactive	inactive	inactive	inactive	inactive	inactive	inactive
CC(=O)[O][Sn]([c]1ccccc1)([c]1ccccc1)[c]1ccccc1	0.871 µM (active)	0.172 µM (active)	0.172 µM (active)	0.122 µM (active)	5.45 µM (active)	–	–	–	–
CCCCCON=O	inactive	inactive	inactive	–	–	inactive	–	–	–
CN1CCc2cc3c(cc2C1O)OCO3 (stereo not drawn)	inactive	inactive	inactive	–	–	inactive	–	–	–
CCCCON=O	inactive	inactive	inactive	inactive	inactive	–	–	–	–
CC(C)=CC1C(C(=O)OC(C#N)c2cccc(Oc3ccccc3)c2)C1(C)C (stereo not drawn)	inactive	inactive	inactive	–	inactive	inactive	inactive	inactive	inactive
CC(C)=CCN1CC[C@@]2(C)c3cc(O)ccc3C[C@@H]1[C@@H]2C	inactive	26.9 µM (active)	60.2 µM (active)	–	–	inactive	–	–	–
CC[C@]1(O)CC[C@H]2[C@@H]3CCC4=CCCC[C@@H]4[C@H]3CC[C@@]21C	3.01 µM (active)	9.44 µM (active)	13.3 µM (active)	–	inactive	inactive	–	–	–
O=[N+]([O-])c1ccccc1-c1ccccc1	inactive	inactive	inactive	–	inactive	inactive	–	–	–
COC(=O)C(C)N(C(=O)c1ccco1)c1c(C)cccc1C (stereo not drawn)	inactive	54.4 µM (active)	–	–	inactive	inactive	–	–	–
COP(=S)(OC)Oc1ccc([N+](=O)[O-])c(C)c1	inactive	–	inactive	–	inactive	inactive	–	–	–
O=[N+]([O-])c1cccc2cccc([N+](=O)[O-])c12	inactive	61.4 µM (active)	61.4 µM (active)	–	inactive	inactive	–	–	–
CCC[CH2][Sn]([CH2]CCC)([O]C(C)=O)[O]C(C)=O	inactive	30.9 µM (active)	30.9 µM (active)	–	inactive	–	–	–	–
CCOP(=O)(OCC)Oc1nc(Cl)c(Cl)cc1Cl	inactive	–	60.8 µM (active)	–	inactive	inactive	inactive	–	–
Oc1ccc2[nH]cc(CCCCN3CC=C(c4ccccc4)CC3)c2c1	inactive	5.96 µM (active)	7.5 µM (active)	–	inactive	inactive	–	–	–
